# PubChem BioAssay (NCI)
# Where “and” joins values, the source holds several entries; their conditions need not be identical. Equal entries are not always repeated. This is part of a sample that, as a whole, favours compounds with a hit. Of some 83,000 tested, about 20% had one in any assay.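 Results are percent growth after 48 hours of single-concentration exposure. 100 means growth as in untreated cells, lower positive values show inhibition; negative values down to -100 show cell death.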 Calls of active or inactive are those of the source. Rule for the calls: active = growth percent below 10; inactive = the rest.
# Key:
# Experiment in all cases: NCI-60 one-dose screen, 48 h (100 = growth as untreated, 0 = no growth, -100 = all killed)
# Settings in all cases: 10 µM unless noted
# HCT-15 colon = system: HCT-15 colon
# HT29 colon = system: HT29 colon
# SNB-75 CNS = system: SNB-75 CNS
# SNB-19 CNS = system: SNB-19 CNS
# U251 CNS = system: U251 CNS
# PC-3 prostate = system: PC-3 prostate
# SK-MEL-5 melanoma = system: SK-MEL-5 melanoma
# UACC-62 melanoma = system: UACC-62 melanoma
# LOX IMVI melanoma = system: LOX IMVI melanoma
# SK-MEL-28 melanoma = system: SK-MEL-28 melanoma
# SK-MEL-2 melanoma = system: SK-MEL-2 melanoma
# SN12C renal = system: SN12C renal
# UO-31 renal = system: UO-31 renal
# TK-10 renal = system: TK-10 renal
# ACHN renal = system: ACHN renal
# CAKI-1 renal = system: CAKI-1 renal
# A498 renal = system: A498 renal
# HL-60(TB) leukemia = system: HL-60(TB) leukemia
# CCRF-CEM leukemia = system: CCRF-CEM leukemia
# EKVX NSCLC = system: EKVX NSCLC
SMILES,growth (HCT-15 colon),growth (HT29 colon),growth (SNB-75 CNS),growth (SNB-19 CNS),growth (U251 CNS),growth (PC-3 prostate),growth (SK-MEL-5 melanoma),growth (UACC-62 melanoma),growth (LOX IMVI melanoma),growth (SK-MEL-28 melanoma),growth (SK-MEL-2 melanoma),growth (SN12C renal),growth (UO-31 renal),growth (TK-10 renal),growth (ACHN renal),growth (CAKI-1 renal),growth (A498 renal),growth (HL-60(TB) leukemia),growth (CCRF-CEM leukemia),growth (EKVX NSCLC)
CCC(=O)C(CC(C)[N+](C)(C)C)(c1ccccc1)c1ccccc1 (configuration not stated),97.6% (inactive),108% (inactive),93.8% (inactive),96.8% (inactive),97.9% (inactive),103% (inactive),97.2% (inactive),101% (inactive),96.7% (inactive),106% (inactive),104% (inactive),98.2% (inactive),95.9% (inactive),98.1% (inactive),102% (inactive),95.4% (inactive),111% (inactive),109% (inactive),114% (inactive),–
CN1CCN(c2ccc(Cl)cc2)CC1,20.1% (inactive),26.4% (inactive),111% (inactive),93.9% (inactive),70.1% (inactive),107% (inactive),101% (inactive),86.4% (inactive),–,99.1% (inactive),18.1% (inactive),90.7% (inactive),86.1% (inactive),102% (inactive),-11.9% (active),24.1% (inactive),97% (inactive),48.7% (inactive),87.3% (inactive),107% (inactive)
CC[C@H](C)[C@H](NC(=O)CN(C)C)C(=O)N(C)[C@H](C[C@@H](OC(C)=O)c1nc(C(=O)NC23CC(C(=O)OC)(C2)C3)cs1)C(C)C,21.6% (inactive),-1.6% (active),45.1% (inactive),41.5% (inactive),13.5% (inactive),25.8% (inactive),12.6% (inactive),24.4% (inactive),–,66.4% (inactive),37.5% (inactive),31.3% (inactive),50.1% (inactive),43.5% (inactive),–,51.6% (inactive),9.1% (active),-18.9% (active),6.24% (active),32.8% (inactive)
CCOC(=O)P(=O)(OCC)OCC,101% (inactive),102% (inactive),115% (inactive),97.9% (inactive),109% (inactive),92.5% (inactive),107% (inactive),96.9% (inactive),–,106% (inactive),113% (inactive),101% (inactive),92.3% (inactive),107% (inactive),105% (inactive),119% (inactive),102% (inactive),113% (inactive),118% (inactive),124% (inactive)
CCN1C(=O)CC(=O)N(CC)C1=S,96.4% (inactive),92.1% (inactive),72.4% (inactive),101% (inactive),105% (inactive),100% (inactive),96.8% (inactive),95.5% (inactive),–,105% (inactive),–,99.3% (inactive),91.7% (inactive),105% (inactive),101% (inactive),76.8% (inactive),94.6% (inactive),68.7% (inactive),94.8% (inactive),108% (inactive)
COc1ccc(C(C#N)C(C)=O)cc1 (configuration not stated),95% (inactive),88.7% (inactive),82.1% (inactive),105% (inactive),106% (inactive),103% (inactive),102% (inactive),97.6% (inactive),–,115% (inactive),103% (inactive),102% (inactive),90.4% (inactive),96.8% (inactive),–,95.3% (inactive),96.8% (inactive),110% (inactive),98.6% (inactive),108% (inactive)
CCCCOC(N)=O,101% (inactive),107% (inactive),88.6% (inactive),98% (inactive),106% (inactive),108% (inactive),99.6% (inactive),–,104% (inactive),112% (inactive),113% (inactive),103% (inactive),89.1% (inactive),–,111% (inactive),103% (inactive),125% (inactive),–,102% (inactive),–
CC[C@H](C)[C@H](NC(=O)c1cnccn1)C(=O)N(C)[C@H](C[C@@H](OC(C)=O)c1nc(C(=O)N[C@@H](Cc2ccccc2)C[C@H](C)C(=O)OC)cs1)C(C)C,6.99% (active),-5.79% (active),15% (inactive),31.9% (inactive),10.3% (inactive),21.7% (inactive),0.869% (active),34.2% (inactive),–,59.2% (inactive),–,43.6% (inactive),40.7% (inactive),–,45.3% (inactive),29.4% (inactive),-7.33% (active),-43.7% (active),12% (inactive),43.9% (inactive)
CC[C@H](C)[C@H](NC(=O)[C@H]1CCCCN1C)C(=O)N(C)[C@H](CCc1nc(C(=O)N[C@@H](Cc2ccccc2)C[C@H](C)C(=O)O)cs1)C(C)C,27.3% (inactive),-3.57% (active),28.3% (inactive),39.5% (inactive),7.98% (active),29.1% (inactive),5.59% (active),52.2% (inactive),–,59.4% (inactive),32.3% (inactive),46.8% (inactive),49% (inactive),49.4% (inactive),47% (inactive),51.2% (inactive),-7.5% (active),-34.5% (active),14.9% (inactive),47.7% (inactive)
C=CC[PH+](c1ccccc1)c1ccccc1.C=CC[PH+](c1ccccc1)c1ccccc1.[Pt+2].[S-]c1ncccn1.[S-]c1ncccn1,-29.3% (active),0.0923% (active),58.3% (inactive),74.9% (inactive),59.1% (inactive),38.8% (inactive),66.6% (inactive),27.7% (inactive),–,-30.9% (active),75% (inactive),40.3% (inactive),-94.5% (active),-3.54% (active),-43.3% (active),5.27% (active),103% (inactive),-5.51% (active),6.99% (active),2.19% (active)
CC(C)c1cccc(C(C)C)c1O,99.1% (inactive) and 107% (inactive),99.4% (inactive) and 102% (inactive),109% (inactive) and 81.4% (inactive),123% (inactive) and 94% (inactive),97.2% (inactive) and 99.7% (inactive),99.7% (inactive) and 93.8% (inactive),110% (inactive),118% (inactive) and 92.1% (inactive),–,115% (inactive) and 104% (inactive),113% (inactive),108% (inactive) and 104% (inactive),88% (inactive),116% (inactive) and 94.6% (inactive),–,95.1% (inactive) and 88.4% (inactive),112% (inactive) and 113% (inactive),97.9% (inactive) and 85.9% (inactive),107% (inactive) and 90.6% (inactive),101% (inactive) and 94.5% (inactive)
Clc1ccc(COC(Cn2ccnc2)c2ccc(Cl)cc2Cl)c(Cl)c1 (configuration not stated),41.9% (inactive) and 46.2% (inactive),23.4% (inactive) and 31% (inactive),78.6% (inactive) and 90.2% (inactive),83.4% (inactive) and 83.8% (inactive),45.5% (inactive) and 69.4% (inactive),40.9% (inactive) and 39.3% (inactive),39% (inactive) and 3.49% (active),41.5% (inactive) and 52.1% (inactive),–,81.5% (inactive),69.7% (inactive) and 87% (inactive),53.6% (inactive) and 73.9% (inactive),25.8% (inactive) and 35.5% (inactive),62.1% (inactive) and 73.5% (inactive),53.8% (inactive) and 72.4% (inactive),29.6% (inactive) and 53.7% (inactive),46.1% (inactive),-0.421% (active) and 18.6% (inactive),51% (inactive) and 53.5% (inactive),48.6% (inactive) and 59.2% (inactive)
O=C/C=C/c1ccco1,106% (inactive),95.1% (inactive),80.5% (inactive),106% (inactive),95.1% (inactive),83.7% (inactive),113% (inactive),–,98.2% (inactive),114% (inactive),108% (inactive),101% (inactive),88.9% (inactive),97.7% (inactive),109% (inactive),95.6% (inactive),96.9% (inactive),88.2% (inactive),100% (inactive),100% (inactive)
C[Se]/C=C1/C(=O)N(c2c(Cl)cccc2Cl)c2ccccc21,45.7% (inactive),7.79% (active),-30.8% (active),32.6% (inactive),25.1% (inactive),31.3% (inactive),38.9% (inactive),27.8% (inactive),–,8.1% (active),51.1% (inactive),-35.7% (active),-96.5% (active),11.6% (inactive),30.1% (inactive),2.44% (active),11.5% (inactive),-39.7% (active),10.2% (inactive),24% (inactive)
